Compound activity from PubChem.
Compounds with a hit are over-represented: about 12% of the library has one in this group of screens.
L3MBTL1 block = L3MBTL1 (human) inhibition; 230,000 compounds, 0.66% hits; Potency, µM (top dose mostly 57.1 µM), for inactives: at the highest dose activity, negative = inhibition, actives largely listed as inhibitors; Q9Y468; AlphaScreen L3MBTL1–H3K9me1 peptide binding; also: % is scaled to controls: 0 for no effect and ±100 for the full control effect; nearly all actives have a fitted effect of over 60% in size
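AlphaScreen proximity signal between nickel-chelate acceptor and streptavidin donor beads (final 10 ug/mL) reports binding of 50 nM L3MBTL1 to 75 nM biotin-H3 K9me1 peptide; complex incubated with compounds 30 min at room temperature; cefsulodin titration as control.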
HP1b chromo inh = HP1-beta chromodomain-methylated histone interaction inhibition; AlphaScreen HP1-beta / biotin-H3K9me3 peptide binding; Potency, µM (titrated, usually from 114 µM), without a hit: at the top dose activity change, negative = inhibition, hits mostly inhibitors; 390,000 compounds, 0.56% hits; P83916; also: nearly all actives have a fitted effect of over 70% in size
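Compound inhibition of the preformed complex between 50 nM HP1-beta and 50 nM biotinylated H3K9me3 peptide was read by AlphaScreen. Buffer was PBS pH 7.4 with 0.01% Tween-20. Incubations ran 30 min at room temperature, with 10 ug/mL donor/acceptor beads.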
G9a block = inhibitors of human histone lysine methyltransferase G9a; AID 504332; 350,000 compounds, 8.8% hits; Q96KQ7; Potency, µM (doses to about 102 µM), for the others: at the top dose activity, negative = inhibition, actives largely listed as inhibitors; G9a H3K9 monomethylation, AlphaScreen, 2 h; also: % is scaled to controls: 0 for no effect and ±100 for the full control effect; nearly all actives have a fitted effect of over 75% in size
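Signal arises when biotinylated H3K9 peptide, once monomethylated, bridges streptavidin donor and antibody-captured acceptor beads. Enzyme at 20 nM was preincubated 15 min with test compounds; peptide 500 nM and SAM 20 uM then reacted for 2 h.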
JMJD2A Tudor inh = inhibitors of human JMJD2A Tudor domain; O75164; AlphaScreen JMJD2A-Tudor / H3K4me3 peptide binding; Potency, µM (doses to about 114 µM), for the others: top-dose activity change, negative = inhibition, hits mostly inhibitors; 390,000 compounds, 4.4% hits; also: % is scaled to controls: 0 for no effect and ±100 for the full control effect; nearly all actives have a fitted effect of over 50% in size
Target sequence (O75164 whole entry, looked up, the tested form may be a part): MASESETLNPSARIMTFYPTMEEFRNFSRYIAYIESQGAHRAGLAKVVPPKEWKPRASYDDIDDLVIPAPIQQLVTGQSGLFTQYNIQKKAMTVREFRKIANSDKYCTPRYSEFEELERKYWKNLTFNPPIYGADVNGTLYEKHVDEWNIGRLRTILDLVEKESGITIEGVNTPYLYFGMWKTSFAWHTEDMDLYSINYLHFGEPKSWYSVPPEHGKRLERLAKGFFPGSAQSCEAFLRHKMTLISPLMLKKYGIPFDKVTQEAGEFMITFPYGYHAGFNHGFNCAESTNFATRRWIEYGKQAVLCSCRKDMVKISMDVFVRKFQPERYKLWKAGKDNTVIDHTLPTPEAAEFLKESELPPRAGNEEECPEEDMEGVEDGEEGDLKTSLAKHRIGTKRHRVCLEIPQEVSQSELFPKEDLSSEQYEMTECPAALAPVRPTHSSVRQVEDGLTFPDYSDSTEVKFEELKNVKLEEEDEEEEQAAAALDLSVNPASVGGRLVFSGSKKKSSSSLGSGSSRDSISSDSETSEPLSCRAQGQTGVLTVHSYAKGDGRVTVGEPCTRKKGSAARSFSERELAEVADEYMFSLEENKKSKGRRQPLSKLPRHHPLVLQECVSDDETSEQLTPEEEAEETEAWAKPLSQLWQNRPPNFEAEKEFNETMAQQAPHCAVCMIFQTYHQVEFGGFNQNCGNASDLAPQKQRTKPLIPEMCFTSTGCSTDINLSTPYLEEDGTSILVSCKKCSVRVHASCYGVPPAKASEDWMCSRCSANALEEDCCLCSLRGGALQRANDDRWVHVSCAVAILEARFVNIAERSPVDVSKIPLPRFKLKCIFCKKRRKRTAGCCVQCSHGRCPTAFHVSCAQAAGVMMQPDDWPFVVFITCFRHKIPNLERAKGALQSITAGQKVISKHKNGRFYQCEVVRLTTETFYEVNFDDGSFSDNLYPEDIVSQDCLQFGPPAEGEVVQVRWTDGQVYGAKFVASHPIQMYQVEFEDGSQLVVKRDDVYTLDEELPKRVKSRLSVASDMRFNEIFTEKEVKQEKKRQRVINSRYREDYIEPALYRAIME
BAZ2B inh = inhibitors of human BAZ2B bromodomain. Q9UIF8. AlphaScreen BAZ2B-H3K14Ac peptide displacement. Potency, µM (titrated, usually from 114 µM), inactives show at the top dose activity change, negative = inhibition, hits mostly inhibitors. 360,000 compounds, 4.4% hits; also: % is scaled to controls: 0 for no effect and ±100 for the full control effect; nearly all actives have a fitted effect of over 60% in size
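AlphaScreen luminescence quantifies BAZ2B engagement of H3K14Ac peptide; the protein and biotinylated peptide are both at 50 nM final, buffer PBS pH 7.4 with 0.01% Tween-20, all steps at room temperature.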
Sfp PPTase inh = blocks B. subtilis Sfp PPTase activity; 310,000 compounds, 3.5% hits; Biochemical Sfp PPTase activity, qHTS; Potency, µM, for inactives: largest response in the series, negative = inhibition, usual class: inhibitors; Q9F4F7; AID 1490;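 also: the enzyme is Sfp with the accession as filed and its product quenches rhodamine fluorescence; 0% = enzyme reaction without inhibitor and -100% = no enzyme wells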
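After 15 min at room temperature with compound, 15 nM Sfp received 5 uM rhodamine-CoA plus 12.5 uM BHQ-2-ybbR (50 mM Hepes pH 7.6, 10 mM MgCl2). Rate came from the fluorescence difference over 30 min, ex 525/em 598 nm.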
Starred values were filed as active, the others as inactive; ? = inconclusive; . = no result given; [ ] = dose if it differs, or a comment. Calls follow the shape of the dose curve; as a rule, active = well fitted curve in the direction sought with a large enough effect; inconclusive = small, poorly fitted or top-dose-only effect, or another doubt; inactive = no such curve, though single readings can be large; an effect the other way counts as inactive or inconclusive. Potency is read from the fitted curve at half-maximal effect.

SMILES	L3MBTL1 block	HP1b chromo inh	G9a block	JMJD2A Tudor inh	BAZ2B inh	Sfp PPTase inh
O=c1c2ccccc2sn1-c1ccccc1	.	?	?	3.98µM*	7.94µM*	0.501µM*
O=C(O)c1cc(N2N=C(C(F)(F)F)/C(=C/C=C/c3ccco3)C2=O)ccc1Cl	1µM*	1.58µM*	2.51µM*	1µM*	12.6µM*	22.4µM*
CC1(C)CC(=O)C(N=Nc2ccc(C(F)(F)F)cc2[N+](=O)[O-])=C(O)C1	-16.2%	?	.	50.1µM*	20µM*	-1.9%
S=C(Nc1cccnc1)NC1CCCC1	8.1%	-13.6%	15.8µM*	-24.0%	2.6%	-4.8%
COc1ccc2c(CC(=O)OCC(=O)Nc3ccc4c(c3)OCO4)coc2c1	.	?	?	20µM*	?	3.3%
COc1ccc(C(=O)N/N=C/c2sc3ccccc3c2O)cc1	0.9%	-2.8%	50.1µM*	?	44.7µM*	4.1%
Oc1ccccc1-c1nc(-c2cccs2)c(-c2cccs2)[nH]1	.	40.7%	-2.5%[59 µM]	?	?	.
COc1cccc(Nc2ncc3nc(CCc4ccccc4)c(=O)n(Cc4cccs4)c3n2)c1	.	.	7.8%[0.501 µM]	.	.	35.2%
CCOc1ccc(NCc2cccn2-c2nnc(N3CCC(C(=O)NCCCN4CCCCC4CC)CC3)s2)cc1 (stereo not given)	.	-16.8%[57 µM]	50.1µM*	28.2µM*	?	-4.6%
COC(=O)c1ccc(CSc2nc3ccccc3c(=O)n2-c2ccc(OC)c(OC)c2)o1	.	-1.8%	-8.3%[12.7 µM]	-33.1%	-39.0%	?
O=c1ccsn1Cc1ccccc1	.	?	?	39.8µM*	56.2µM*	0.631µM*
CCCCCCn1c(SCC(=O)OC)nc2c1c(=O)[nH]c(=O)n2C	-3.2%	?	1.58µM*	?	-0.7%	15.8µM*
CCc1oc(C(=O)O)cc1CN(CC)CC	.	-2.0%	-27.3%[59 µM]	31.6µM*	-19.5%	13.6%
CCCCNC(=S)N1CCN(C)CC1	1.9%	44.7µM*	11.2µM*	11.2µM*	39.8µM*	10µM*
O=C(O)/C=C/c1cn(-c2ccccc2)nc1-c1cccc([N+](=O)[O-])c1	1.5%	34.6%	?	-11.6%	-33.5%	11.3%
CC(=O)c1sc(NC(=O)C2CSC3(C)CCC(=O)N23)nc1-c1ccccc1 (stereo not given)	-1.2%	3.5%	?	-31.1%	-6.3%	.
CCN(CC)c1ccc(N=Cc2c(C)[nH]c3ccccc23)cc1	?	31.6µM*	14.1µM*	35.5µM*	12.6µM*	50.1µM*
C#CCOCCOCCOCCNc1nc(N2CCOCC2)nc(N2CCN(C(=O)CCCCCCCCCCNC(=O)[C@@H](CCSC)n3cc(CCO)nn3)CC2)n1	2.5%	10.4%	12.0%[2.33 µM]	-32.4%	-4.5%	.
CC(=O)NCCOc1cccc(OCCNC(C)=O)c1	-4.9%	34.8%	10.7%[59 µM]	-13.9%	6.5%	17.9%
CC(NC(=O)COC(=O)c1ccco1)C12CC3CC(CC(C3)C1)C2 (stereo not given)	.	52.1%	.	-6.8%	.	.
CC1CCCC(C)N1C(=O)COC(=O)Cc1c[nH]c2ccccc12 (stereo not given)	-4.1%	2.0%	-41.9%	-3.4%	-10.4%	.
Cn1c(N)c(N=O)c(=O)n(C)c1=O	-7.7%	32.9%	50.1µM*	-11.0%	-15.3%	-19.0%
Cc1cccc(N2CCN(C(=O)c3ccc4c(c3)NC(=O)C(CSCc3cccc(F)c3)N4)CC2C)c1 (stereo not given)	.	?	.	?	-15.7%	56.2µM*
CC(C)(C)NC(=O)NC(=O)CN1CCN(S(=O)(=O)c2ccc3c(c2)CCCC3)CC1	11.9%	11.9%	44.7µM*	-20.0%	-17.0%	.
Cc1cc(C)c(O)c(NC(=S)NC(=O)Cc2ccccc2)c1	-4.2%	7.1%	-6.5%	-21.0%	0.8%	8.4%
SMILES	L3MBTL1 block	HP1b chromo inh	G9a block	JMJD2A Tudor inh	BAZ2B inh	Sfp PPTase inh
Fc1ccccc1Cc1noc(CN2CCC(OCc3cccnc3)CC2)n1	-7.0%	12.5%	.	-4.9%	-14.7%	35.5µM*
O=[N+]([O-])c1ccc(N=Nc2c(O)[nH]c3ccc(F)cc23)cc1	.	-38.6%	39.8µM*	?	-32.3%	-12.2%
O=C(CSc1nn(-c2ccc(Cl)cc2)c(=S)s1)N1CCN(C(=O)c2ccco2)CC1	-14.3%	6.4%	79.4µM*	-16.0%	18.9%	-9.9%
Cc1cc(NC(=O)Nc2ccc(F)c(Cl)c2)no1	34.8%	15.1%	7.7%[59 µM]	-9.9%	-0.5%	18.3%
c1coc(CN(Cc2ccco2)c2ncnc3c2oc2ccccc23)c1	-20.0%	-4.5%	14.1µM*	39.8µM*	?	28.2µM*
NC(=O)c1ccccc1OCc1nnc(-c2ccccc2Br)o1	.	11.4%	-10.8%	-4.1%	5.7%	4.9%
C/C(=N\NC(=O)C(=O)Nc1ccc(C)c(Cl)c1)c1ccncc1	12.0%	30.7%	26.0%[59 µM]	8.0%	11.0%	16.9%
Cc1ccc(CN(C)C(=O)CCc2nc3sc4c(c3c(=O)[nH]2)CCCC4)o1	.	-9.5%	.	70.8µM*	-37.2%	50.1µM*
CC(C)(C)OC(=O)N1CCN(c2nc(-c3cccs3)nc3ccccc23)CC1	.	57.3%	.	4.8%	.	.
COCC(=O)N(Cc1cc2cc(C)ccc2[nH]c1=O)c1cccc(C)c1C	-3.7%	43.0%	35.0%	0.7%	-26.3%	7.8%
O=C(NNC(=S)NC(=O)c1cccnc1)c1ccccc1	5.1%	0.9%	28.2µM*	?	4.5%[57.1 µM]	-0.2%
CN1CCN(c2nc3ccccc3nc2C(C#N)C(=O)OC2CCCCC2)CC1 (stereo not given)	-12.1%	-6.5%	?	-34.1%	56.2µM*	-0.1%
Cc1ccccc1NC(=S)NNC(=O)c1ccncc1	-2.4%	20.8%	4.9%	-18.5%	-16.4%	24.7%
Cc1ccc2c(c1)-n1c(nc3ccccc3c1=O)C(Cc1ccccc1)NC2=O (stereo not given)	3.2%	.	.	.	.	.
O=C(CCN1C(=O)/C(=C\c2cccs2)SC1=S)Nc1ccc(C(=O)O)cc1	.	5.5%	?	?	-13.9%	12.9%
